Experimental findings from ChEMBL document CHEMBL1961873, “Compounds: GSK PKIS; Assays: Nanosyn kinase panel” (2012) are described below.
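Also: values are averaged percent inhibition of TNK1, compounds from the GSK published kinase inhibitor set.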

In this experiment the target is T1, Non-receptor tyrosine-protein kinase TNK1 (Homo sapiens) (UniProt Q13470).
T1 sequence (whole entry): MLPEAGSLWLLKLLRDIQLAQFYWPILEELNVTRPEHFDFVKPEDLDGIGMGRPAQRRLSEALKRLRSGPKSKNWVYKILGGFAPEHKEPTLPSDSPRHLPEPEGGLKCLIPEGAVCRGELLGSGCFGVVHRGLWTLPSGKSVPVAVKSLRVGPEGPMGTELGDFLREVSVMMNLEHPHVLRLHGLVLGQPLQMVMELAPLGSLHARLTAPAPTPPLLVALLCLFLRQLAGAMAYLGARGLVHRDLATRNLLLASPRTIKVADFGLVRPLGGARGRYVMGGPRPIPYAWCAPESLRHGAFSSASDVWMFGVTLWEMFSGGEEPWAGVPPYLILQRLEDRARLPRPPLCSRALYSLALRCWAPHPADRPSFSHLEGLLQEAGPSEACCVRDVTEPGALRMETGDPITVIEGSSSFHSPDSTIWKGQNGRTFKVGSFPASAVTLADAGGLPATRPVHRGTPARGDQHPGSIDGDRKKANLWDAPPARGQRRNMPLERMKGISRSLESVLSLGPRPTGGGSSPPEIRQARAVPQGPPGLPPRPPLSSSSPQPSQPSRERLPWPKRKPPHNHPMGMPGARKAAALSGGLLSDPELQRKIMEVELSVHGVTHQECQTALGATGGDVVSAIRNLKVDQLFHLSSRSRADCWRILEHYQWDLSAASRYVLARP
Particulars: at 1 µM.
For the compound `CCS(=O)(=O)c1ccc(OC)c(Nc2ncc(-c3cccc(OC)c3)o2)c1`, the inhibition came to 90.6%.
Regarding `Cc1ccc2c(-c3ccnc(Nc4cccc(C(F)(F)F)c4)n3)c(-c3ccccc3)nn2n1`, the inhibition worked out at 19.5%.
Take `CN(C)C(=O)O[C@H]1CN[C@H](C#Cc2cc3ncnc(Nc4ccc(OCc5cccc(F)c5)c(Cl)c4)c3s2)C1`: the inhibition was 12%.
Turning to `COc1cccc(-n2nc(C)c3c(N/N=C(\C)c4ccncc4)ncnc32)c1`, the inhibition amounted to 0.13%.
To `CCn1c(-c2nonc2N)nc2ccc(F)cc21` belongs 9.97%; to `Cc1cc(Cl)cc2c1NC(=O)C2=NNc1ccc(S(N)(=O)=O)cc1`, 7.55%; to `C[C@@H](Oc1cc(-n2cnc3ccc(OCC4CCN(C)CC4)cc32)sc1C(N)=O)c1ccccc1C(F)(F)F`, 30.3%.
The figure for `Cc1nc(-c2ccccc2)n2nc(NCCCN3CCOCC3)ncc12` is 2.53%.
In the case of `CN(C)C(=O)O[C@@H]1CN[C@@H](C#Cc2cc3ncnc(Nc4ccc(OCc5cccc(F)c5)c(Cl)c4)c3s2)C1`, the inhibition stood at 8.64%.
With `c1ccc(Nc2ncc(-c3ccccc3)o2)cc1`, the inhibition was 9.74%.
The figure for `COc1cccc(-n2ncc3c(N/N=C/c4ccc(S(C)(=O)=O)cc4)ncnc32)c1` is 20%; for `OCc1ccc(-c2nc(-c3ccccn3)c(-c3ccc4c(c3)OCO4)[nH]2)cc1` it is -4.68%; for `c1ccc(Cc2nc3ccc(Nc4ncnc5ccccc45)cc3[nH]2)cc1` it is 11.4%.
To `CC(C)c1ccc2c(c1)NC(=O)/C2=N/Nc1ccc(S(N)(=O)=O)cc1` belongs 9.9%; to `NC(=O)c1cccc(Nc2nccc(Nc3cccc(F)c3)n2)c1`, 44.3%; to `COc1cc2ncn(-c3cc(OCc4ccccc4S(C)(=O)=O)c(C#N)s3)c2cc1OC`, 77.9%.
Turning to `COc1cccc(-n2ncc3c(N/N=C/c4ccc(C)cc4)ncnc32)c1`, the inhibition worked out at 9.73%.
In the case of `CN(C)CCCn1c(-c2nonc2N)nc2cnccc21`, the inhibition was -3.93%.
For the compound `O=C1Nc2ccc(-c3cccnc3)cc2C1=Cc1cc(Br)c(O)c(Br)c1`, the inhibition was found to be 80.6%.
To `N#Cc1c(NC(=O)c2ccccc2F)sc2c1CCCC2` belongs -0.58%; to `CCOc1nccc2c1nc(-c1nonc1N)n2CC`, 20.1%.
On to `COC(=O)c1cncc(/C=C/c2c(C)cc(O)cc2C)c1`, for which the inhibition was found to be 20%.
With `Cc1cc(O)cc(C)c1/C=C/c1cncc(C(=O)N(C)C)c1`, the inhibition worked out at 1.79%.
The figure for `NS(=O)(=O)c1ccc(NC=C2C(=O)Nc3ccc4ncsc4c32)cc1` is 53.1%.
Turning to `CN(c1ccc(NC(=O)Nc2ccc(OC(F)(F)F)cc2)cc1)c1ccnc(Nc2cccc(S(N)(=O)=O)c2)n1`, the inhibition worked out at 82.2%.
The figure for `Cc1ccc(Nc2ccnc(Nc3cccc(C(N)=O)c3)n2)cc1O` is 52.1%; for `CC(C)c1ccc(Nc2nccc(-c3cnn4ncccc34)n2)cc1` it is 49.3%.
To `NS(=O)(=O)c1cccc(Nc2cc(-c3ccc(F)cc3)n[nH]2)c1` belongs 16.2%; to `Cc1ccc(NC(=O)CC2CC2)cc1-c1ccc(C(=O)NCC2CC2)cc1`, 10.1%.
For `N#Cc1cccc(Nc2nccc(-c3cnn4ncccc34)n2)c1`, the inhibition came to 52.3%.
Take `NS(=O)(=O)c1ccc(N/N=C2\C(=O)Nc3ccc(Cl)cc32)cc1`: the inhibition amounted to 20.5%.
With `Nc1nccc(-c2c(-c3ccc(F)cc3)nn3cc(C(F)(F)F)ccc23)n1`, the inhibition is -0.22%.

Usually inhibition stands for the change of the read-out against control, counted positive when it falls.
